Relative cell viability data for 18 molecules are collected here from the supplement of paper PMC8371130.

Structures can show the parent of a compound that is named as a salt.

In the assay the test system is HL-1. Kind of assay: relative cell viability (CellTiter-Glo) vs DMSO control (% of DMSO control); higher = more viable cells. The essentials:
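Cell viability, normalised to vehicle-treated control cells, was read by CellTiter-Glo luminescence. For this, HL-1 mouse atrial cardiomyocytes were plated at 1000 cells per well in 384-well plates alongside compounds at 40, 200, 1000 or 5000 nM in 0.01% DMSO. After a day, plates either spent 48 h in a hypoxic workstation at 1% O2 and then 24 h reoxygenating in a normal incubator, or remained in normoxia for the same period.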
On the technique in general: Cellular ATP, detected with luciferase, serves as a proxy for viable cell number.

Where [1] appears, read: oxygen condition: hypoxia 48 h (1% O2) + reoxygenation 24 h, 40 nM.
Where [2] appears, read: oxygen condition: hypoxia 48 h (1% O2) + reoxygenation 24 h, 200 nM.
[3] abbreviates: oxygen condition: hypoxia 48 h (1% O2) + reoxygenation 24 h, 1000 nM.
Setting [4] is: oxygen condition: hypoxia 48 h (1% O2) + reoxygenation 24 h, 5000 nM.
[5] abbreviates: oxygen condition: normoxia 72 h, 40 nM.
Where [6] appears, read: oxygen condition: normoxia 72 h, 200 nM.
Where [7] appears, read: oxygen condition: normoxia 72 h, 1000 nM.
[8] abbreviates: oxygen condition: normoxia 72 h, 5000 nM.

Consider `O=C(Nc1ccc([N+](=O)[O-])cc1Cl)c1cc(Cl)ccc1O` [Niclosamide], for which the relative cell viability is, setting by setting: under setting [1], 10; under setting [2], 3.13; under setting [3], 58.1; under setting [4], 17.5; under setting [5], 8.34; under setting [6], 2.9. In addition, the relative cell viability by setting is: under setting [7], 56.2; under setting [8], 7.03.
Regarding `Cc1c(-c2ccccc2)oc2c(C(=O)OCCN3CCCCC3)cccc2c1=O` [Flavoxate HCl], the relative cell viability runs as follows: under setting [1], 96.7; under setting [2], 102; under setting [3], 108; under setting [4], 108; under setting [5], 103; under setting [6], 101. The relative cell viability is, setting by setting: under setting [7], 106; under setting [8], 109.
With `CC(=O)[C@H]1CC[C@H]2[C@@H]3C=CC4=CC(=O)CC[C@@]4(C)[C@@H]3CC[C@]12C` [Dydrogesterone], the relative cell viability under setting [1] was found to be 97.1; the relative cell viability under setting [2] was found to be 99; the relative cell viability under setting [3] is 106; the relative cell viability under setting [4] amounted to 105; the relative cell viability under setting [5] came to 100; the relative cell viability under setting [6] was determined as 98.8. Also, the relative cell viability amounted to 96.7 under setting [7] and 105 under setting [8].
`CCOC(=O)c1c(C)n(C)c2ccc(O)cc12` [Mecarbinate]: the relative cell viability runs as follows: under setting [1], 102; under setting [2], 102; under setting [3], 101; under setting [4], 113; under setting [5], 101; under setting [6], 99.4. Besides, the relative cell viability came to 106 under setting [7] and 110 under setting [8].
Consider `CCN(CC)C(=O)/C(C#N)=C/c1cc(O)c(O)c([N+](=O)[O-])c1` [Entacapone], for which the relative cell viability is, setting by setting: under setting [1], 101; under setting [2], 105; under setting [3], 103; under setting [4], 108; under setting [5], 100; under setting [6], 111. The relative cell viability is, setting by setting: under setting [7], 103; under setting [8], 114.
In the case of `CN(C)CCOc1ccc(/C(=C(/CCCl)c2ccccc2)c2ccccc2)cc1` [Toremifene Citrate], the relative cell viability under setting [1] is 104; the relative cell viability under setting [2] was determined as 103; the relative cell viability under setting [3] turned out to be 108; the relative cell viability under setting [4] was determined as 108; the relative cell viability under setting [5] was found to be 103; the relative cell viability under setting [6] worked out at 99.5. The relative cell viability by setting is: under setting [7], 105; under setting [8], 108.
Turning to `NCCCCCC(=O)O` [Aminocaproic acid], the relative cell viability under setting [1] was determined as 102; the relative cell viability under setting [2] turned out to be 102; the relative cell viability under setting [3] was 106; the relative cell viability under setting [4] came out at 107; the relative cell viability under setting [5] came to 106; the relative cell viability under setting [6] was 103. The relative cell viability worked out at 110 under setting [7] and 112 under setting [8].
As to `CCC(=O)NCC[C@@H]1CCc2ccc3c(c21)CCO3` [Ramelteon], the relative cell viability under setting [1] came out at 104; the relative cell viability under setting [2] turned out to be 116; the relative cell viability under setting [3] was 110; the relative cell viability under setting [4] is 111; the relative cell viability under setting [5] is 105; the relative cell viability under setting [6] was determined as 108. Moreover, the relative cell viability came to 118 under setting [7] and 107 under setting [8].
For `CC(C)(CO)[C@@H](O)C(=O)NCCC(=O)O` [Pantothenic acid], the relative cell viability is, setting by setting: under setting [1], 100; under setting [2], 103; under setting [3], 104; under setting [4], 108; under setting [5], 100; under setting [6], 101. For the same molecule, the relative cell viability reads like this: under setting [7], 99.5; under setting [8], 106.
On to `NS(=O)(=O)Cc1noc2ccccc12` [Zonisamide], for which the relative cell viability reads like this: under setting [1], 105; under setting [2], 108; under setting [3], 107; under setting [4], 115; under setting [5], 108; under setting [6], 112. The relative cell viability amounted to 116 under setting [7] and 103 under setting [8].
Take `CC(=O)O[C@@]12CO[C@@H]1C[C@H](O)[C@@]1(C)C(=O)[C@H](O)C3=C(C)[C@@H](OC(=O)[C@H](O)[C@@H](NC(=O)OC(C)(C)C)c4ccccc4)C[C@@](O)([C@@H](OC(=O)c4ccccc4)[C@H]21)C3(C)C` [Docetaxel]: the relative cell viability came out at 26.9 under setting [1]; 24.1 under setting [2]; 27.2 under setting [3]; 29.3 under setting [4]; 19.3 under setting [5]; 23 under setting [6]. The relative cell viability by setting is: under setting [7], 22.6; under setting [8], 23.6.
For `COc1cccc2c1C(=O)c1c(O)c3c(c(O)c1C2=O)C[C@@](O)(C(=O)CO)C[C@@H]3O[C@H]1C[C@H](N)[C@@H](O)[C@H](C)O1` [Epirubicin Hydrochloride], the relative cell viability was 96.8 under setting [1]; 102 under setting [2]; 107 under setting [3]; 91.5 under setting [4]; 93.5 under setting [5]; 97.6 under setting [6]. In addition, the relative cell viability was 91.7 under setting [7] and 96.4 under setting [8].
For `Cc1ncc(C[n+]2csc(CCO)c2C)c(N)n1` [Thiamine HCl], the relative cell viability under setting [1] was 101; the relative cell viability under setting [2] was 107; the relative cell viability under setting [3] came out at 102; the relative cell viability under setting [4] was 112; the relative cell viability under setting [5] was 99.4; the relative cell viability under setting [6] was 104. Moreover, the relative cell viability was 106 under setting [7] and 117 under setting [8].
In the case of `Cc1cccc(C)c1OCC(C)N` (centres undefined) [Mexiletine HCl], the relative cell viability is, setting by setting: under setting [1], 108; under setting [2], 105; under setting [3], 104; under setting [4], 121; under setting [5], 103; under setting [6], 105. The relative cell viability is, setting by setting: under setting [7], 107; under setting [8], 123.
Regarding `C[C@@H](O[C@H]1OCCN(Cc2nn(P(=O)(O)O)c(=O)[nH]2)[C@H]1c1ccc(F)cc1)c1cc(C(F)(F)F)cc(C(F)(F)F)c1` [Fosaprepitant dimeglumine], the relative cell viability reads like this: under setting [1], 104; under setting [2], 105; under setting [3], 119; under setting [4], 108; under setting [5], 113; under setting [6], 129. The relative cell viability under setting [7] worked out at 130 and the relative cell viability under setting [8] amounted to 105.
As to `O=c1[nH]cc(F)c(=O)[nH]1` [Adrucil], the relative cell viability is, setting by setting: under setting [1], 110; under setting [2], 94.1; under setting [3], 52.9; under setting [4], 18.6; under setting [5], 96.6; under setting [6], 81.2. Besides, the relative cell viability under setting [7] worked out at 42.9 and the relative cell viability under setting [8] was found to be 15.4.
As to `Cc1[nH]c(=O)c(C#N)cc1-c1ccncc1` [Milrinone], the relative cell viability by setting is: under setting [1], 102; under setting [2], 106; under setting [3], 105; under setting [4], 111; under setting [5], 99.8; under setting [6], 108. Moreover, the relative cell viability reads like this: under setting [7], 99.1; under setting [8], 113.
As to `CO[C@@H]1[C@@H](OC(N)=O)[C@@H](O)[C@H](Oc2ccc3c(O)c(NC(=O)c4ccc(O)c(CC=C(C)C)c4)c(=O)oc3c2C)OC1(C)C` [Novobiocin sodium], the relative cell viability under setting [1] worked out at 100; the relative cell viability under setting [2] came out at 102; the relative cell viability under setting [3] is 102; the relative cell viability under setting [4] was 110; the relative cell viability under setting [5] was found to be 97.1; the relative cell viability under setting [6] was 99.2. For the same molecule, the relative cell viability was 101 under setting [7] and 113 under setting [8].
